According to PubChem BioAssay AID588335 (The Scripps Research Institute Molecular Screening Center, 2011):
In all, about 360,000 compounds went through this assay and about 4,500 (1.2%) were called active. No stated cut-off is given here; in the data, active means inhibition above about 30%; inactive means the rest. The entries come from a sample that favours actives as a whole.

Experiment: inhibition of GDH and TPI enzymes – biochemical, absorbance, full deck, artefact control for M. tuberculosis FBA inhibitor project, primary screen (AID 588335);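 further: 0% = DMSO wells and 100% = wells lacking the enzyme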
Conditions: GDH-TPI coupled enzyme counterscreen, NADH absorbance; at 4.8 µM; hits give high values

Compound | inhibition
c1ccc(-n2nnnc2N2CCOCC2)cc1 | 2.54% (inactive)
Cc1ccc(-n2nc3c(c2NC(=O)CCC2CCCCC2)CS(=O)C3)cc1 (centres undefined) | -6.57% (inactive)
O=C(NCc1ccccc1)C(c1ccccc1)N(C(=O)c1csnn1)c1ccc(F)cc1 (centres undefined) | -1.56% (inactive)
CC/C(=N\NC(=O)c1ccccc1O)c1c(O)n(Cc2ccccc2)c(=O)[nH]c1=O | 57% (active)
CC1CCN(C(=O)COC(=O)c2cc(=O)[nH]c3ccccc23)CC1 | 13.7% (inactive)
O=C(CCc1ccc(S(=O)(=O)N2CCOCC2)cc1)OCC(=O)c1ccc(Br)cc1 | -6.33% (inactive)
CCn1ccnc1CNC(=O)CC1C(=O)NCCN1CCCc1ccccc1 (centres undefined) | 1.04% (inactive)
Cc1ccc(C(=O)NNC(=O)c2cc3cc4ccccc4nc3s2)cc1 | 10.2% (inactive)
COc1ccc(/C=N/Nc2nc3ccccc3o2)cc1OC | 44.1% (active)
Cc1cc(-c2ccccc2)nc(N2CCC(C(=O)NC34CC5CC(CC(C5)C3)C4)CC2)n1 | -1.41% (inactive)
CCOc1cccc2cc(C(=O)OCC(=O)Nc3c(C)cccc3CC)c(=O)oc12 | 11.9% (inactive)
COc1ccc(/C=C/C(=O)NC(=S)NN2CCCCC2c2cccnc2)cc1 (centres undefined) | 10.5% (inactive)
COc1ccc(/C=N/OCc2ccccc2C#N)c(OC)c1 | -3.57% (inactive)
COC(=O)c1cnn2c(C(F)(F)F)cc(-c3ccco3)nc12 | 16.7% (inactive)
Cc1ccccc1NC(=O)Cc1nc(COC(=O)C(C)(C)Oc2ccc(Cl)cc2)cs1 | -5.31% (inactive)
CCOC(=O)Cn1c(O)c(N=NC(=O)CNC(=O)Cc2ccccc2)c2ccccc21 | 28.8% (inactive)
COc1cccc(C(=O)Nc2nnc(S(=O)(=O)N3CCCCC3)s2)c1 | 40.7% (active)
O=C(Nc1ccc(F)c([N+](=O)[O-])c1)C1CCCO1 (centres undefined) | 7.32% (inactive)
COCCN(CCOC)c1nc(N)c2c(N)nc3c(c2c1C#N)CC(=O)N3Cc1ccc(Cl)cc1 | 13.7% (inactive)
Cc1cccc(CCNS(=O)(=O)c2ccc(S(=O)(=O)NC3CCCC3)cc2)c1 | 10.9% (inactive)
Cc1ccccc1C(CC(=O)c1cccs1)C(C#N)C#N (centres undefined) | 0% (inactive)
O=C(ON=C1CCN(S(=O)(=O)c2ccccc2)CC1)c1ccc(Cl)cc1 | 4.57% (inactive)
COc1ccccc1/C=C/C1=NC(=C\N(C)C)/C(=O)O1 | 32.5% (active)
CCC1=C(OC(=O)N(CC)CC)N2C(=O)OC(=NCC3CC3)[C@]2(C)[C@H]2C1=CC[C@H]1C(=O)N(CC(=O)OC)C(=O)[C@H]12 | 9.36% (inactive)

Compound | inhibition
Cc1ccc(-c2nnc(-n3nnc4ccccc43)c3ccccc23)cc1 | 6.42% (inactive)
CN(C(=O)CC(NC(=O)c1ccccc1)(c1ccccc1)c1ccccc1)c1ccccc1 | -10.6% (inactive)
COc1cc(Cn2c3ccc(NC(=O)CC(C)c4ccccc4)cc3c(=O)n2C)ccc1F (centres undefined) | 4% (inactive)
Cc1ccc(-c2cc(C(=O)N/N=C/C=C/c3ccccc3)n[nH]2)o1 | 36.6% (active)
C=CCOC(=O)C1=C(C)N=C2SCCC(=O)N2C1/C=C/c1ccccc1OC (centres undefined) | 6.07% (inactive)
Cc1c(O)c(C)c2c(c1O)C(=O)C[C@@H](c1ccccc1)O2 | 31% (active)
O=C(N/N=C\c1ccc(-c2ccc(Cl)c(Cl)c2)o1)C(=O)N1CCCC1 | 14.3% (inactive)
COC(=O)c1c(-c2ccsc2)oc2ccc(-c3cc(OC)c(OC)c(OC)c3)cc12 | 10.3% (inactive)
CCOC(=O)c1ccccc1NC(=S)N1CCC(C(N)=O)CC1 | -2.65% (inactive)
CCc1ccc(C(=O)COC(=O)c2ccco2)cc1 | -8.19% (inactive)
O=C(COC(=O)COc1cc(Cl)c(Cl)cc1Cl)NC1CC1 | 7.02% (inactive)
O=C(NCc1cccnc1)c1cc(C2CCCCN2C(=O)CCc2ccccc2)on1 (centres undefined) | 1.83% (inactive)
O=C(Nc1sc2c(c1-c1nc3ccccc3[nH]1)CCCC2)C1CC1 | 12.9% (inactive)
CCOC(=O)c1sc(=S)n(-c2cccc(OC)c2)c1N | 33.3% (active)
Nc1nc(Nc2ccccc2)nc(NCCO)c1[N+](=O)[O-] | 39.5% (active)
COc1cc(/C=N/NC(=O)c2ccc(N3CCCC3=O)cc2)ccc1O | 43.2% (active)
Cc1cc(C(=O)N2CCCC2(C)C(=O)O)c(C)o1 (centres undefined) | -1.83% (inactive)
COc1ccc(Cn2cc(CN3CCS(=O)(=O)N(Cc4ccc(-c5cccc(Cl)c5)cc4)C(C)C3=O)nn2)cc1 (centres undefined) | 12.3% (inactive)
COc1ccccc1CCNC(=O)C1CCN(C(=O)/C=C/c2ccccc2)CC1 | 1.82% (inactive)
CC(NC(=O)C(=O)Nc1nccs1)c1ccccc1 (centres undefined) | 9.56% (inactive)
C/C(=N\NS(=O)(=O)c1cccc([N+](=O)[O-])c1)c1cc2ccccc2o1 | 22.8% (inactive)
CC(=O)n1cc([C@@H]2C=C(C(=O)N3CCN(Cc4ccc5c(c4)OCO5)CC3)O[C@H](OCc3ccc(CO)cc3)C2)c2ccccc21 | -1.76% (inactive)
CCOc1cc(/C=N/NC(=O)CN2CCCCC2)ccc1O | 21.8% (inactive)
O=C(COC(=O)/C=C/c1ccc2c(c1)OCO2)NC1CCS(=O)(=O)C1 (centres undefined) | 23.7% (inactive)

Compound | inhibition
CCOC(=O)C1=C(O)/C(=C/c2cc(C)n(-c3ccccc3)c2C)N=C1C | 2.64% (inactive)
CCSc1nnc(SCC(=O)NNC(=O)c2ccccc2F)s1 | -1.01% (inactive)
CCCc1ccc(-c2c(C)sc(NC(=O)c3ccnn3C)c2C#N)cc1 | 17.4% (inactive)
COc1ccc(/C=C/C(=O)OCC(=O)NC2CCCCCC2)cc1OC | 27.3% (inactive)
CC(=O)Nc1nc(C)c(-c2csc(Nc3ccc(S(N)(=O)=O)cc3)n2)s1 | 33.8% (active)
CC12CCC(=O)N1C(C(=O)NCCN1C(=O)S/C(=C\c3ccccc3F)C1=O)CS2 (centres undefined) | 21.5% (inactive)
CSC1=N/C(=C\C=C\c2cccs2)C(=O)S1 | 4.56% (inactive)
Cc1c(-c2nn(C)c(=O)c3ccccc23)oc2ccc(F)cc2c1=O | 18% (inactive)
O=C(Nc1ccccc1C(=O)O)c1cc(S(=O)(=O)N2CCCCC2)cs1 | -4.43% (inactive)
COc1ccc(C(=O)COC(=O)c2nn(C)c(=O)c3ccccc23)c(OC)c1 | -0.9% (inactive)
CCc1ccc(NC2Nc3cc(C)nn3S2)cc1 (centres undefined) | 3.7% (inactive)
Cc1ccc(OCC(=O)NCCCNC(=O)c2cccnc2)cc1C | -5.28% (inactive)
O=C(NCCCn1ccnc1)/C(=C\c1ccccc1F)NC(=O)c1ccccc1 | -0.75% (inactive)
Cc1cc(C)cc(C(=O)NCC(=O)OCC(=O)N2CCCCC2)c1 | -3.76% (inactive)
Nc1cc(C(=O)N2CCN(c3ccccc3Cl)CC2)ccc1N1CC2CC(C1)c1cccc(=O)n1C2 (centres undefined) | 8.04% (inactive)
O=C(NCC1CCCO1)/C(=C/c1ccc(Cl)cc1)NC(=O)c1ccccc1 (centres undefined) | 0% (inactive)
Fc1ccccc1/C=N/Nc1cc(N2CCCCC2)ncn1 | 18.5% (inactive)
Cc1ccc(C(=O)N/C(=C\c2cn(S(=O)(=O)N(C)C)c3ccccc23)C(=O)N2CCCC2)cc1 | -3.45% (inactive)
CC(Sc1nc2cc(Cl)ccc2s1)C(=O)Nc1ccc2c(c1)OCO2 (centres undefined) | 5.49% (inactive)
O=C(Nc1cc(C(F)(F)F)ccc1Cl)c1cc2nc3c(c(C(F)(F)F)n2n1)CCCC3 | -11.5% (inactive)
COc1ccc(CN2CCCC(C(=O)N3CCCCC3)C2)cc1 (centres undefined) | 4.14% (inactive)
COc1ccc(CCC(=O)Nc2ccc(Cl)c(S(=O)(=O)N3CCOCC3)c2)cc1OC | 5.73% (inactive)
CC(C)(C)c1cc[n+](-c2[nH]c(=O)sc2/C=N/N=C(\[O-])c2ccccc2)cc1 | 32.8% (active)
O=C(CCn1c(=S)[nH]c2cc3c(cc2c1=O)OCO3)NCc1ccc(Cl)cc1 | 20.7% (inactive)

Compound | inhibition
CCc1ccc(Nc2ncc3c(n2)CC(c2ccco2)CC3=O)cc1 (centres undefined) | 37.7% (active)
CCCCN(C(=O)C(CCSC)N1C(=O)c2ccccc2C1=O)c1c(N)n(CCC)c(=O)[nH]c1=O (centres undefined) | 6.94% (inactive)
CSc1ccc(/C=C2\NC(=O)NC2=O)cc1 | 27.3% (inactive)
CCN1C(=O)[C@H]2[C@@H](c3ccc(SC4CCCCC4)c(OC)c3)N[C@@](Cc3ccccc3)(C(=O)OC)[C@H]2C1=O | 9.48% (inactive)
O=C(/C=C/Nc1ccccc1)c1cnc(-c2ccccc2)s1 | 3.77% (inactive)
Cn1ccc(=Nc2ccc(NC(=O)c3ccc(N=c4ccn(C)c5ccc([N+](=O)[O-])cc45)cc3)cc2)cc1 | 13.7% (inactive)
Oc1ccc(/C=N/N(Cc2ccccc2)c2ccccc2)cc1 | 11.2% (inactive)
COC(=O)C(C(=O)Nc1cccc(C)n1)C1CCCCCC1 (centres undefined) | 14.9% (inactive)
O=C(NC(=S)Nc1cc(C(F)(F)F)ccc1N1CCOCC1)c1ccc(-c2cccc(Cl)c2)o1 | -2.21% (inactive)
CCOC(=O)c1ccc(S(=O)(=O)N(CCO)Cc2cc3cc(OC)c(OC)cc3[nH]c2=O)cc1 | 20.5% (inactive)
COc1ccc(O)c(C(=O)c2cnc3onc(C(C)C)c3c2)c1 | 5.83% (inactive)
CCc1nnc(NS(=O)(=O)c2ccc(NC(=S)NC(=O)/C=C/c3cccs3)cc2)s1 | 32.2% (active)
COc1ccc(/C=C2\SC(=O)N(CCC(=O)NCCCn3ccnc3)C2=O)cc1 | 43.6% (active)
CN(C)c1ccc(/C=N/NC(=O)C(O)c2ccc(Br)cc2)cc1 (centres undefined) | 30.4% (inactive)
COC(=O)c1cccc(NC(=O)CSc2nc(C)cc(=O)[nH]2)c1 | -11.5% (inactive)
COc1cc(-c2n[nH]c(=S)n2Cc2ccccc2)cc(OC)c1OC | 3.29% (inactive)
CN(C(=O)CCn1c(=S)oc2ccccc21)C1CCCCC1 | 2.6% (inactive)
CSc1ccc(/C=C/C(=O)NC23CC4CC(CC(C4)C2)C3)cc1 | 14.4% (inactive)
Cc1nc2ccc(C(=O)N/N=C/c3ccc(O)cc3)cc2[nH]1 | 36.4% (active)
O=C(N/N=C/c1ccc2c(c1)OCO2)c1ccc(Cn2cc([N+](=O)[O-])cn2)o1 | 43.3% (active)
O=C(CN1CCN(Cc2ccccc2)CC1)Nc1ccc(F)c(F)c1 | -9.79% (inactive)
Cc1cc(=O)oc2c3c(cc(OCC(=O)NCCC(=O)N[C@@H](C)C(=O)O)c12)OC(C)(C)CC3 | 15.1% (inactive)
